Compound activity (PubChem)
FXN GAA850 act: FXN promoter activators, primary screen, cell-based, luciferase luminescence, HEK293 lucGAA850 | HEK293 lucGAA850 FXN promoter luciferase reporter, 24 h; percent of 10 µM SAHA response | activation, % at 6 µM | hit rate 0.56% among 360,000 | AID 540364, 2011;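 active = activation above the average of all compounds screened plus 3 SD, cutoff fixed separately per campaign, cut at about 7.5% in these data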;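 note: 0% = DMSO wells and 100% = 10 µM SAHA wells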
SMARCA2 act: SMARCA2 (BRM) function activators, primary screen, cell-based, luminescence, high throughput; MG213 cells, MMTV-luciferase reporter, dexamethasone, overnight; activation, % at 9.1 µM; hit rate 1% among 370,000; AID 652017, 2013; in the data active = activation above about 7.8%;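 note: 0% = vehicle wells and 100% = reference activator wells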
KLK7 zymogen act: proKLK7 zymogen activators, primary screen, biochemical, fluorescence intensity | Kallikrein-7 (Homo sapiens), P49862 | activation, % at 7 µM | purified proKLK7, EDANS-DABCYL substrate fluorescence; 100% is mature enzyme control, 0% vehicle | hit rate 0.9% among 370,000;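 active = activation above the mean of all tested compounds plus 3 SD, computed per campaign excluding outliers beyond control limits, cut at about 13% in these data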
Target sequence (P49862 whole entry, looked up): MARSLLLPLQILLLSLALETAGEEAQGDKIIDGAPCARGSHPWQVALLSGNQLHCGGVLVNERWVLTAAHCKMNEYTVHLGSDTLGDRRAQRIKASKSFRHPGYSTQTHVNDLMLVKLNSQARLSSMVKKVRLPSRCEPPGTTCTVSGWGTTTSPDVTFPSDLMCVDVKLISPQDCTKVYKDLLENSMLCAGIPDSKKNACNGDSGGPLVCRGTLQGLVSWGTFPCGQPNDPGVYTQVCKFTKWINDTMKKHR
FAS TE block: FAS thioesterase domain inhibitors, primary screen, biochemical, fluorescence intensity, uHTS. Fatty acid synthase (Homo sapiens), P49327. recombinant FAS-TE, OMFH fluorogenic substrate, fluorescence endpoint. inhibition, % at 15 µM. hit rate 0.67% among 360,000. AID 602261, 2012;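 active = compounds whose normalised, plate-corrected inhibition of enzyme fluorescence in the single-dose primary screen is 50% or more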;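 note: 0% = DMSO with enzyme and 100% = substrate without enzyme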
SMARCA2 conf: SMARCA2 (BRM) function activators, confirmation, cell-based, luminescence, triplicate; shares compounds with SMARCA2 act; MG213 cells, MMTV-luciferase with dexamethasone, overnight; MG213 cells expressing E1A, Rb sequestered; DMSO wells 0%, reference activator 100%; activation, % at 9.1 µM; hit rate 30% among 3,500; AID 652260, 2013;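 active = activation above its plate's cutoff, the mean activation of tested wells plus 3 SD, cut at about 7.9% in these data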
VP16 Luc act: GAL4-VP16 luciferase reporter activation, counter-screen for SMARCA2 (BRM) activator project, cell-based, pG5luc, luminescence, high throughput; shares compounds with SMARCA2 act; HEK293 GAL4-VP16 pG5luc reporter; scaled: DMSO wells 0%, SAHA wells 100%; activation, % at 9.1 µM; hit rate 41% among 3,500;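 active = activation above the solvent-only control well mean plus 3 SD, averaged across control plates, cut at about 5.2% in these data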
Active calls of the source: *; . = no result given. Sampled rows, rich in hits. Any-hit rate of the full collection: about 2.9%.

SMILES	FXN GAA850 act	SMARCA2 act	KLK7 zymogen act	FAS TE block	SMARCA2 conf	VP16 Luc act
O=C(Nc1ccc2c(c1)OCCO2)NC12CC3CC(CC(C3)C1)C2	3	20*	1	11	12*	11*
COc1ccc(C2=NN(C(=O)c3ccco3)C(c3cccs3)C2)cc1OC (centres undefined)	2	12*	0	5	18*	5
CN1CCN(c2ccc(NC(=O)c3sc4ccccc4c3Cl)cc2)CC1	1	8.4*	-4	0	1	3
COc1nc(C)nc2c1sc1nc3c(cc12)COC(C)(C)C3	2	10*	0	1	4	13*
COc1cccc2cc(C(=O)OCC(=O)NCc3ccc4c(c3)OCO4)c(=O)oc12	5	11*	0	-2	6	5
COc1ccccc1-c1coc2c(CN3C(C)CCCC3C)c(O)ccc2c1=O (centres undefined)	1	-5	-3	-4	.	.
CCOC(=O)N1CCN(c2c(NC3CCN(Cc4ccccc4)CC3)c(=O)c2=O)CC1	1	5	1	-5	.	.
COc1ccc(C(CNC(=O)Nc2ccccc2)N2CCN(C)CC2)cc1 (centres undefined)	1	2	0	-5	.	.
S=c1[nH]nc(-c2ccc(Cl)cc2Cl)n1-c1ccccc1	3	16*	0	-2	6	6.4*
CCNS(=O)(=O)c1ccc(CCC(=O)N2CCC(C)CC2)cc1	0	-3	0	-4	.	.
O=C(c1cc(-c2ccco2)nc2ccccc12)N1CCN(Cc2ccccc2)CC1	1	4	-8	-5	.	.
CCOc1ccc(-c2nnc(NC(=O)Cc3cc(OC)c(OC)c(OC)c3)o2)cc1	3	8.4*	0	-3	0	4
Cc1ccc(S(=O)(=O)N2CCN(C(C)C)CC2)cc1	1	-3	0	-9	.	.
O=C(CCC1CCCCC1=O)c1ccccc1 (centres undefined)	1	0	0	-3	.	.
CN(C(=O)C1CCC(=O)N(Cc2cccc(F)c2)C1)C1CCCCC1 (centres undefined)	3	9.1*	-1	-2	11*	13*
CC1CN(S(=O)(=O)c2cccc(C(=O)NN3CCN(C)CC3)c2)CC(C)O1 (centres undefined)	-1	9.1*	0	-13	1	1
COc1ccc(CCNC(=O)CN2c3cccc4cccc(c34)S2(=O)=O)cc1	0	-1	2	2	.	.
CN1CCN(c2ccc(NC(=O)c3ccc(-c4ccc(Cl)cc4)o3)cc2)CC1	-1	9.1*	1	8	7	0
C[C@H](CO)N1C[C@H](C)[C@@H](CN(C)C(=O)Nc2ccccc2)Oc2c(NC(=O)NC3CCCCC3)cccc2C1=O	-2	-2	0	22	.	.
O=C(NCCc1cccs1)c1ccc(CS(=O)Cc2cccc(Cl)c2)o1 (centres undefined)	-2	-2	0	-2	.	.
CCC(=O)c1ccc(OCC(=O)c2ccc3c(c2)NC(=O)CO3)cc1	2	-5	0	-2	.	.
COC(=O)[C@]12C[C@H](CC(=O)NCc3cccc4ccccc34)C(=O)N(CCc3ccc(OC)c(OC)c3)C1=C[C@H](COCc1ccccc1)O[C@@H]2C	.	-2	0	.	.	.
CC1CCCCC1NC(=O)COCc1cc(-c2cccs2)on1 (centres undefined)	-1	1	0	8	.	.
O=C(c1ccco1)N(Cc1cccc(Cl)c1)C1CCS(=O)(=O)C1 (centres undefined)	-1	-3	1	-3	.	.
CCOc1nc(C)ccc1-c1noc(-c2ccccn2)n1	7	4	0	-3	.	.
Cc1cc(C)c2c(N)c(-c3nc4ccccc4[nH]3)sc2n1	2	9.2*	-34	40	8.7*	10*
O=c1oc(-c2ccc(O)c(O)c2)cc2cc(O)cc(O)c12	7	11*	-10	-4	12*	8.3*
C=COCCNC(=O)Nc1ccc(Cl)c(Cl)c1	1	8.2*	1	-2	1	2
Cn1c2ccc(Cl)cc2c2nc3ccccc3nc21	7	9.4*	-21	23	11*	3
